Inconclusive results are not listed. Active and inactive are the calls of the source. Unless noted, calls follow the shape of the dose curve; as a rule, active = well fitted curve in either direction with a large enough effect (not every such curve was filed as active); inconclusive = small, poorly fitted or top-dose-only effect, or another doubt; inactive = flat fitted curve, though single readings scatter.
What was measured:
[1] = AP1 Signaling Pathway (AID 357);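 also: ME-180 reporter cells stimulated with EGF at its EC50 level; % is scaled to controls: 0 for no effect and ±100 for the full control effect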
In short: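 First, ME-180 AP-1-bla cells were cultured overnight at 37 °C in low-serum Opti-MEM. Next, titrated compounds with EC50 EGF were incubated 5 hours. Finally, CCF4 was added for 2.5 hours and the 460/530 nm ratio recorded.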

[2] = NFAT Signaling Pathway (AID 444); conditions: Jurkat NFAT-bla M1, carbachol, beta-lactamase ratio, 5 h; at 17.2 µM (top of the series) unless noted;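 also: carbachol stimulus at about its EC50 of 1 µM final; % is scaled to controls: 0 for no effect and ±100 for the full control effect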
In short: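 Read-out: CCF4 FRET ratio (460 nm/530 nm) after 1 h RT dye loading, used for %activity and AC50 from titration series. Cells: Jurkat NFAT-β-lactamase/M1 line, treated with compound plus 1 uM carbachol for 5 h, 37 °C.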

[3] = Stat Signaling Pathway (AID 446);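 also: ME-180 cervical cancer cells given 40 pM IL-6 alongside compound; SIE-controlled beta-lactamase reporter measured as 460/530 nm FRET emission ratio; % is scaled to controls: 0 for no effect and ±100 for the full control effect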
In short: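 Normalization used AC90 stimulation (300 pM IL-6) and AC90 inhibition (125 nM pan-JAK inhibitor at 40 pM IL-6). The underlying signal is SIE-driven beta-lactamase in ME-180 cells after 5 h IL-6 exposure with compound.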

[4] = target: Glucocorticoid receptor (Homo sapiens) (UniProt P04150); assay: GR-GFP Redistribution (AID 450;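 active = compounds whose dose series gives a full or clear partial fitted curve of increased nuclear translocation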; also: potency is read from the fitted curve at half-maximal effect); conditions: U2OS GR-GFP nuclear translocation, laser cytometry, 2 h
[5] = target: Glucocorticoid receptor (Homo sapiens) (UniProt P04150); assay: GR-EFC Redistribution (AID 451; calls by dose curve; also: potency is read from the fitted curve at half-maximal effect); conditions: CHO-K1 GR-EFC translocation, beta-gal luminescence, 2 h
In short: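 Translocation of GR-ED fusion to nuclear EA restores b-gal, read by luminescence after 1 h room-temperature detection. Engineered CHO-K1 biosensor cells, 1,000/well, exposed 2 h at 37 C to titrations up to 46 uM final.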

[6] = target: Mitogen-activated protein kinase 10 (Mus musculus) (UniProt Q61831); assay: JNK3 AlphaScreen Assay (AID 530);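 also: kinase came from lysate of stimulated human HepG2 cells; signal reports phosphorylation of biotinylated GST-cJun 1-79 at Ser73 with 10 µM ATP; % is scaled to controls: 0 for no effect and ±100 for the full control effect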
In short: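 qHTS titrations with 15 min compound pre-incubation before adding ATP (10 uM final). Read-out: AlphaScreen of Ser73-phosphorylated biotin-GST-cJun using HepG2 lysate JNK3 activated by IL-1β and TNFα.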

[7] = target: 3',5'-cyclic-AMP phosphodiesterase 4B (Homo sapiens) (UniProt Q07343); assay: qHTS Assay for Inhibitors of PDE-IV (AID 607; active = well fitted activation curve with a large enough effect in the main read-out, with a control signal flat, not every such curve was filed as active; also: % of control where 0% means no effect)
In short: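 HEK293 ACTOne cells with CNG channel (1000/well), endogenous PDE4; membrane potential dye, compounds up to 22.9 uM final. Fluorescence Ex 535/Em 590; RO 20-1724 (100 uM final) as reference.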

[8] = qHTS Assay for Lipid Storage Modulators (AID 1519; calls by dose curve); conditions: Drosophila S3 cells, BODIPY lipid droplet/cell ratio, laser cytometry, cells loaded with oleic acid
In short: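 Cells seeded at 5,000 per well were treated with compounds over a concentration series and loaded with oleic acid (400 uM, as added). Lipid droplet fluorescence (488 nm excitation, 500-530 nm channel) was read by laser-scanning cytometry and normalized to 20 uM Triacsin C.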

[9] = target: Ubiquitin carboxyl-terminal hydrolase 1 (Homo sapiens) (UniProt O94782); assay: Inhibitors of USP1/UAF1: Pilot qHTS (AID 504865; active = well fitted curve in the direction sought with a large enough effect; an effect the other way counts as inactive or inconclusive;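 also: rhodamine fluorescence freed from ubiquitin-rhodamine substrate followed over time; top concentration of the series differs between compounds; % is scaled to controls: 0 for no effect and ±100 for the full control effect; nearly all actives have a fitted effect of over 35% in size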)
In short: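 USP1/UAF1 complex (1nM) preincubated with compound 15 min at room temperature, then Ub-Rho substrate (150nM final) added. Fluorescence read kinetically at 480/540 nm, 6 reads every 60 seconds. Buffer: 50mM HEPES pH 7.8, 0.5mM EDTA, 0.1 mg/ml BSA, 1mM TCEP, 0.01% Tween-20.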

[10] = S16 Schwann cell viability assay (CellTiter-Glo assay) (AID 624031; active = well fitted curve in the direction sought with a large enough effect; an effect the other way counts as inactive or inconclusive;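 also: cellular ATP luminescence as a viability measure; plate controls were DMSO-treated cells for no effect and cell-free wells for full effect; nearly all actives have a fitted effect of over 70% in size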)
In short: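 Native S16 rat Schwann cells, 500-750 cells/well in DMEM with 10% FBS, dosed with compound after overnight culture and incubated 24h at 37 degree Celsius/5% CO2. Viability by CellTiter-Glo luminescence; % activity normalized to no-cell wells and DMSO-treated cells.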

AS120 = assay: qHTS profiling for inhibitors of Plasmodium falciparum proliferation (AID 504749; active = well fitted curve in the direction sought with a large enough effect; an effect the other way counts as inactive or inconclusive;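 also: 0% = DMSO vehicle and full inhibition = artemisinin control; nearly all actives have a fitted effect of over 60% in size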); conditions: P. falciparum in erythrocytes, SYBR Green DNA, 72 h; series mostly up to 12.8 µM
In short: (§1)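 SYBR Green fluorescence of parasite DNA, read after lysis and overnight dark incubation, measured growth over 72 h in erythrocyte culture at 0.3% parasitemia and 2.5% hematocrit. Data normalised to DMSO and 0.29 uM artemisinin, with plate-drift correction.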

C2A = assay: as above; conditions: P. falciparum in erythrocytes, SYBR Green DNA, 72 h; series mostly up to 12.8 µM
In short: as §1

CP237 = assay: as above; conditions: P. falciparum in erythrocytes, SYBR Green DNA, 72 h; series mostly up to 12.8 µM
In short: as §1

CP238 = assay: as above; conditions: P. falciparum in erythrocytes, SYBR Green DNA, 72 h; series mostly up to 12.8 µM
In short: as §1

CP252 = assay: as above; conditions: P. falciparum in erythrocytes, SYBR Green DNA, 72 h; series mostly up to 12.8 µM
In short: as §1

FAB9 = assay: as above; conditions: P. falciparum in erythrocytes, SYBR Green DNA, 72 h; series mostly up to 12.8 µM
In short: as §1

HB3 = assay: as above; conditions: P. falciparum in erythrocytes, SYBR Green DNA, 72 h; series mostly up to 12.8 µM
In short: as §1

JCK = assay: as above; conditions: P. falciparum in erythrocytes, SYBR Green DNA, 72 h; series mostly up to 12.8 µM
In short: as §1

PAD = assay: as above; conditions: P. falciparum in erythrocytes, SYBR Green DNA, 72 h; series mostly up to 12.8 µM
In short: as §1

[11] = measured here: cell count channel max response
[12] = measured here: lipid channel max response

3',5'-cyclic-AMP phosphodiesterase 4B (Homo sapiens), sequence (Q07343 whole entry, looked up): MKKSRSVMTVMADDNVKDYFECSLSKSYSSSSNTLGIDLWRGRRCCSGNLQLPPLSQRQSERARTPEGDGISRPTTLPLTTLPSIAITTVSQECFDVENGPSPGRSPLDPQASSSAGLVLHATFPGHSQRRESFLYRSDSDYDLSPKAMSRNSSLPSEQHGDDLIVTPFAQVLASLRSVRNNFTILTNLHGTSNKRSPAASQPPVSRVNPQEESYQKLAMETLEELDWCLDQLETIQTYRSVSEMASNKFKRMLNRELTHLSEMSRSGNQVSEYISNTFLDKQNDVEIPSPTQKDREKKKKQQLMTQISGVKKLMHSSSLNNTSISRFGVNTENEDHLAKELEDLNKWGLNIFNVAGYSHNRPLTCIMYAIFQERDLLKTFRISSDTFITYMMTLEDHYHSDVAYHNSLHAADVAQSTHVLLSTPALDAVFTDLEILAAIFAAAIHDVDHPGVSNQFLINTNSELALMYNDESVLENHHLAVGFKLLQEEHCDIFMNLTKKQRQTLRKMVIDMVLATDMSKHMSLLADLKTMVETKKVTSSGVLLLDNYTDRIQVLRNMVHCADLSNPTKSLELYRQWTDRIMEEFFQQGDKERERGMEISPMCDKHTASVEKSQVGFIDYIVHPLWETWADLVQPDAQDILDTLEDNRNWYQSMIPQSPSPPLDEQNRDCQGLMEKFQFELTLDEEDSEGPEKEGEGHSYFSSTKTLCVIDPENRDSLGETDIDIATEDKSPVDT
Glucocorticoid receptor (Homo sapiens), sequence (P04150 whole entry, looked up, the tested form may be a part): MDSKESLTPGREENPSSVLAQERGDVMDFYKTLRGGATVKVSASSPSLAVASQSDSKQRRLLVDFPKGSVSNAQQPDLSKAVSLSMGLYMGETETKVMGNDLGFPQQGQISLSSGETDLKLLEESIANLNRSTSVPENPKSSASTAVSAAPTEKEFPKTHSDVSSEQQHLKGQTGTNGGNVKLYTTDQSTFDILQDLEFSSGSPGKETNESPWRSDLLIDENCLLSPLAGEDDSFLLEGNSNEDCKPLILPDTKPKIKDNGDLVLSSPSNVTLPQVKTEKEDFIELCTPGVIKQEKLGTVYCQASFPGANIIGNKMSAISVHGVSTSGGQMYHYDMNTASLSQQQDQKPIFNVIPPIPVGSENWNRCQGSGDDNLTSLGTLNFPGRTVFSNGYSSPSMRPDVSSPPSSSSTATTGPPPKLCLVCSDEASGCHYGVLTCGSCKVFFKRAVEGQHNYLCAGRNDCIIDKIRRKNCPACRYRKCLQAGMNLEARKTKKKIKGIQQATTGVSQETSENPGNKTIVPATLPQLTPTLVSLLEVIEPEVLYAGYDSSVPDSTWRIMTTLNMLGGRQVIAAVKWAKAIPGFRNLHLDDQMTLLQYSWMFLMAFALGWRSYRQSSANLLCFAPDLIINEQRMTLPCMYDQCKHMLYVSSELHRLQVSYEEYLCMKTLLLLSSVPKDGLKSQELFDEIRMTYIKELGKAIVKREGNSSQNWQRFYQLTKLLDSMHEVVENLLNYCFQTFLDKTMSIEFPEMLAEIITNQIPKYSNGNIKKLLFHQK
Ubiquitin carboxyl-terminal hydrolase 1 (Homo sapiens), sequence (O94782 whole entry, looked up): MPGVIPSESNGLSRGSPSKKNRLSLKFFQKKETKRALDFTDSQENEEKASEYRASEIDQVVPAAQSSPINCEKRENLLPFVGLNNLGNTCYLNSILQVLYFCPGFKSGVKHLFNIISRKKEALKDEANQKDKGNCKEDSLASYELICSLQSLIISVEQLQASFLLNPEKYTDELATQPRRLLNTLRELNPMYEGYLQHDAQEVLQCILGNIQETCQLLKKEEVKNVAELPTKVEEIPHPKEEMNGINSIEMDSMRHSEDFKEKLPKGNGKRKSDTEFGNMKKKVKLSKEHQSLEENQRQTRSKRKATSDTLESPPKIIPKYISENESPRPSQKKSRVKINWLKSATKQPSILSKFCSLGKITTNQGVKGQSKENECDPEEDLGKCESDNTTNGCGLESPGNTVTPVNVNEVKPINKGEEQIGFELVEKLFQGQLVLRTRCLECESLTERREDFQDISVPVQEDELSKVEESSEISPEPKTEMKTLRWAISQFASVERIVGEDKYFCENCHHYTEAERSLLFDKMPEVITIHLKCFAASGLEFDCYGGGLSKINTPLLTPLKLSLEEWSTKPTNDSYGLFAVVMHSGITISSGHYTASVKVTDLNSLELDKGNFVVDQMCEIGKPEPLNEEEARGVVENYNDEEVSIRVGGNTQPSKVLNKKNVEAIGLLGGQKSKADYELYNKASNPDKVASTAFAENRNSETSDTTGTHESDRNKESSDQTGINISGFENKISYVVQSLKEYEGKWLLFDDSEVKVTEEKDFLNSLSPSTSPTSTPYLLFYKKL

Nc1c(O)cccc1C(=O)C[C@@H](N)C(=O)O
inactive: outcome [1] | activity change, negative = inhibition [2] -7.19% | outcome [3] | Potency [4] > 20.6 µM | Potency [5] > 20.6 µM | Potency [6] | outcome [7] | activity change, negative = inhibition ([8]; at 25.7 µM (top of the series)) -1.89%
-4.16%: max response [8, 11]
-9.91%: max response [8, 12]

NC[C@@H]1O[C@H](O[C@H]2[C@H](O)[C@@H](O[C@H]3[C@H](O)[C@H](N)C[C@H](N)[C@H]3O[C@@H]3O[C@H](CO)[C@@H](O)[C@H](O)[C@@H]3N)O[C@H]2CO)[C@@H](N)[C@H](O)[C@@H]1O
-14.4%: max response [8, 12]
inactive: outcome [1] | activity change, negative = inhibition [2] -6.33% | outcome [3] | Potency [4] > 20.6 µM | Potency [5] > 20.6 µM | Potency [6] | outcome [7] | activity change, negative = inhibition ([8]; at 25.7 µM (top of the series)) -3.71%
-10.9%: max response [8, 11]

COc1cc(OC)c2c(c1Cl)O[C@@]1(C2=O)[C@H](C)CC(=O)C[C@@H]1OC
-13.8%: max response [8, 11]
inactive: outcome [1] | activity change, negative = inhibition [2] -1.63% | outcome [3] | Potency [4] > 20.6 µM | Potency [5] > 20.6 µM | Potency [6] | activity change, negative = inhibition ([8]; at 25.7 µM (top of the series)) -1.85% | Potency [9]
-15.1%: max response [8, 12]

COCCOC(=O)C1=C(C)NC(C)=C(C(=O)OC(C)C)[C@H]1c1cccc([N+](=O)[O-])c1
inactive: outcome [1] | activity change, negative = inhibition [2] -10.3% | outcome [3] | Potency [4] > 20.6 µM | Potency [5] > 20.6 µM | outcome [7] | activity change, negative = inhibition ([8]; at 25.7 µM (top of the series)) -3.07% | Potency [9]
-5.25%: max response [8, 11]
-6.94%: max response [8, 12]

C[C@H](CCC(=O)O)[C@H]1CC[C@@H]2[C@@H]3[C@@H](O)C[C@H]4C[C@@H](O)CC[C@@]4(C)[C@H]3CC[C@@]21C
-0.386%: max response [8, 12]
-2.48%: max response [8, 11]
inactive: outcome [1] | activity change, negative = inhibition [2] 14.2% | outcome [3] | outcome [7] | activity change, negative = inhibition ([8]; at 25.7 µM (top of the series)) -0.554% | outcome [10] | Potency (AS120) | Potency (C2A) | Potency (CP237) | Potency (CP238) | Potency (CP252) | Potency (FAB9) | Potency (HB3) | Potency (JCK) | Potency (PAD)

CC(C)(N=NC(C)(C)C(=N)N)C(=N)N
0.846%: max response [8, 12]
-8.52%: max response [8, 11]
inactive: outcome [1] | activity change, negative = inhibition [2] 3.21% [at 7.69 µM] | outcome [3] | Potency [4] > 46 µM | Potency [5] > 9.22 µM | Potency [6] | outcome [7] | activity change, negative = inhibition ([8]; at 57.5 µM (top of the series)) 6.18% | Potency [9]

C[N+]1(C)CCC[C@H]1C(=O)[O-]
6.12%: max response [8, 11]
4.64%: max response [8, 12]
inactive: outcome [1] | activity change, negative = inhibition [2] -2.21% | outcome [3] | Potency [4] > 20.6 µM | Potency [5] > 20.6 µM | outcome [7] | activity change, negative = inhibition ([8]; at 25.7 µM (top of the series)) -1.16%
